# Assay outcomes (PubChem)
# DAGLB inh – diacylglycerol lipase beta (human) inhibition; Q8NCG7; HEK293T DAGLB membrane lysate, EnzChek fluorogenic substrate; inhibition, % at 5.17 µM; AID 504411; 340,000 tested, 0.059% active; in the data active means inhibition above about 34%;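 further: 0% = enzyme with vehicle and 100% = wells lacking enzyme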
# Target sequence (Q8NCG7 whole entry, looked up): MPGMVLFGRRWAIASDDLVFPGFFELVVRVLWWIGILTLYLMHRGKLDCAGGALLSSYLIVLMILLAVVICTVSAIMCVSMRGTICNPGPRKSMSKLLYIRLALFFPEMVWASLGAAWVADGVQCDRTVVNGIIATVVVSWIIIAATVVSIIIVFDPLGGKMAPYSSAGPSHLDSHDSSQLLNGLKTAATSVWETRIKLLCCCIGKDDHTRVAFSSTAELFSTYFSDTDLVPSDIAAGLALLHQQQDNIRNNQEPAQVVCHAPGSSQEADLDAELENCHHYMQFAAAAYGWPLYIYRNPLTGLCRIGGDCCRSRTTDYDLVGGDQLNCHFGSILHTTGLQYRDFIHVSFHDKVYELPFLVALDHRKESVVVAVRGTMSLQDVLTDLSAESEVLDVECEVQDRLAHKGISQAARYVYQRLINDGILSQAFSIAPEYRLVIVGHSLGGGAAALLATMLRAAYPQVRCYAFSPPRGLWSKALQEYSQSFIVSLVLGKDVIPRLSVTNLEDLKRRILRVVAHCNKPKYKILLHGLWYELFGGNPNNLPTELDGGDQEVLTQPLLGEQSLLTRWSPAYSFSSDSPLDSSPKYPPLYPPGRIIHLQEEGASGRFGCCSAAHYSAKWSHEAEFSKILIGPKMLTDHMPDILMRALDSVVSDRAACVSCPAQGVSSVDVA
# HDAC3 inh – blocks human histone deacetylase 3. recombinant HDAC3, fluorogenic peptide/trypsin coupled, fluorescence. inhibition, % at 8.3 µM. AID 2718. O15379. 320,000 tested, 0.15% active; in the data active means inhibition above about 26%, passing the limit was not always enough
# LANA-H2B inh – blocks KSHV LANA binding to histone H2A/H2B. AID 2629. inhibition, % (test concentration not listed). cell-free LANA-H2A/H2B peptide, fluorescence polarization. Q9QR71. 320,000 tested, 0.6% active; in the data active means inhibition mostly above about 10%, no sharp cut-off; inactive means mostly below about 6.7%
# hiPSC survival – increases survival of single human iPS cells; 360,000 tested, 0.044% active; hiPSC single-cell survival, ATPlite luminescence; 100% = ROCK inhibitor wells, 0% = DMSO; AID 602274; survival enhancement, % at 20 µM; in the data active means survival enhancement above about 18%;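 further: cells exposed to compounds for 16 hours before the ATP read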
# Starred values were filed as active, the others as inactive; x = no result given. Sampled rows, rich in hits. Any-hit rate of the full collection: about 0.79%.
SMILES,DAGLB inh,HDAC3 inh,LANA-H2B inh,hiPSC survival
CCOc1ccc(NC(=O)[C@H](Cc2ccccc2)NC(=O)C2CCNCC2)cc1,0,-3,-10,0
O=C(C[n+]1ccccc1)Nc1ccccc1[N+](=O)[O-],1,0,111*,2
CCOc1ccc(OCCCC(=O)N(CC)CC(=O)Nc2c(F)cccc2F)cc1,1,-4,36*,0
O=S(=O)(NC1CC1)c1ccc(S(=O)(=O)N2CCC3(CC2)OCCO3)cc1,-1,4,19*,0
CCOC(=O)[C@H]1[C@H]2COc3ccc(Cl)cc3[C@@H]2N2C(=O)c3cc(Br)ccc3NC(=O)[C@@]12C,0,3,17*,-3
O=CNc1ccccc1,2,2,96*,0
C[C@H]1CN([C@@H](C)CO)C(=O)c2cccc(NC(=O)Nc3ccc(C(F)(F)F)cc3)c2O[C@@H]1CN(C)S(=O)(=O)c1ccccc1,-1,x,x,0
C=CC[C@@H](CC(=O)N(CCO)Cc1ccccc1)C(=O)N[C@@H](COC(=O)[C@@H](CC=C)Cc1ccc(F)cc1)Cc1ccccc1,-6,35*,4,-2
CCN(C(=O)COc1cccc2cccnc12)C1CCS(=O)(=O)C1 (stereo unspecified),2,-12,1,-1
O=C(Cc1c(F)cccc1Cl)NNC(=S)Nc1ccc(S(=O)(=O)Nc2ncccn2)cc1,0,-2,0,0
COc1ccc(Cl)cc1NC(=O)NC1CCCCC1,-4,-9,21*,2
CC1=Nc2ccccc2N=C(NC(=O)c2ccccc2)C1c1ccccc1 (stereo unspecified),-2,34*,-6,1
COCCn1c(-c2ccc(NC(C)=O)cc2)nc2c1c(=O)[nH]c(=O)n2CC(C)C,2,-27,13*,1
CC(=O)Nc1ccc(NC(=O)C(C)Oc2ccc(C)nc2[N+](=O)[O-])cc1 (stereo unspecified),-3,-1,1,0
Cc1nc2ccc(C(C(F)(F)F)(C(F)(F)F)C(F)(F)F)cc2[nH]1,-5,32*,-5,0
O=C(O)c1ccccc1C1=Nc2ccc(O)cc2Oc2cc(O)ccc21,-15,7,17*,-1
COc1cc2ccccc2cc1C(=O)Nc1nccs1,-4,-4,20*,-2
CC1/C(=N/O)C(CN(C)C)C2CC1C2(C)C (stereo unspecified),0,6,0,0
O=C(Oc1ccccc1/C=C\C(=O)c1cc2ccccc2o1)c1cccc(F)c1,0,10,17*,-2
CCc1ccc(C(=O)Cn2ncc(Cl)c(Cl)c2=O)cc1,4,-2,12,-2
COc1ccc(S(=O)(=O)N(C)C[C@H]2Oc3c(NC(=O)Nc4ccc(C(F)(F)F)cc4)cccc3C(=O)N([C@H](C)CO)C[C@@H]2C)cc1,-4,32*,-4,-3
O=C(COC(=O)Cc1cccc(C(F)(F)F)c1)Nc1ccc2c(c1)OCCO2,-5,5,146*,-2
c1ccc2c(c1)Oc1ccccc1S2,-4,-1,42*,0
COc1ccccc1-c1ccc(=O)n(CC(=O)NCc2ccco2)n1,1,0,37*,0
Cc1ccccc1OCC(=O)NNC(=O)Cn1[nH]c(=O)c2ccccc2c1=O,-1,-1,1,2
SMILES,DAGLB inh,HDAC3 inh,LANA-H2B inh,hiPSC survival
CC1Cc2ccccc2N1C(=O)c1ccc(F)c(S(=O)(=O)N2CCOCC2)c1 (stereo unspecified),-1,1,0,4
Cc1ccccc1CC1(CO)CCCN(C(=O)CCCN2CCCCC2=O)C1 (stereo unspecified),-3,3,83*,1
O=C(Nc1ccc2c(c1)nc1n2CCN(Cc2ccccc2)C1)c1cccs1,1,3,7,-1
CC(=O)N(C(C)=O)N1C(=O)c2cccc3c(N4CCOCC4)ccc(c23)C1=O,-3,7,55*,2
O=C(NC1CCCCC1)c1ccc(NS(=O)(=O)c2cccc3cccnc23)cc1,-3,-3,1,0
CCCCCC(=O)N(O)C1CC(=O)N(c2ccccc2)C1=O (stereo unspecified),1,75*,-3,9
Cc1cc(Br)ccc1NC(=O)CN(C)C(=O)CN1C(=O)NC(C)(C2CC2)C1=O (stereo unspecified),1,-2,4,1
N=C1C(c2nc3ccccc3s2)=C(O)CN1NC(=O)c1c[nH]c2ccccc12,2,-5,6,-4
COc1[nH]c(/N=C/c2ccccc2)c(C#N)c1C#N,-25,2,44*,3
O=C(Oc1ccc(=O)n(-c2ccccc2)n1)c1ccccc1,-3,81*,-2,1
CCCCc1cc(=O)oc2cc(C)cc(OCC(=O)NC(Cc3ccc(Cl)cc3)C(=O)O)c12 (stereo unspecified),7,-12,5,4
OC(c1ccccc1)(c1nc(-c2ccc(Cl)cc2)cs1)C(F)(F)F (stereo unspecified),x,x,x,5
CC(/C=C\C=C\c1ccccc1)=N\NC(=O)c1cncc(Br)c1,4,-2,77*,1
COCCc1nc2ccc(C(=O)N3CCCC(CCCO)C3)cc2o1 (stereo unspecified),0,-1,12*,0
COc1cccc(-c2noc(C3CCCN(C(=O)Cc4ccccc4)C3)n2)c1 (stereo unspecified),-11,-4,11*,-2
CCN(CC)S(=O)(=O)c1ccc(C(=O)OCCN2C(=O)c3cccc4c(N5CCOCC5)ccc(c34)C2=O)cc1,-4,-1,27*,1
CC1CCN(S(=O)(=O)c2ccc(C(=O)Nc3ncccc3O)cc2)CC1,2,64*,1,0
COc1ccc(NC(=O)NS(=O)(=O)c2ccc(C)cc2)cn1,-51,1,68*,1
Cc1noc(C)c1S(=O)(=O)N1CCN(c2ccc([N+](=O)[O-])cc2)CC1,4,-1,15*,0
CC1CC(=O)Nc2ccccc2N1C(=O)COc1ccccc1C(N)=O (stereo unspecified),-1,x,x,0
COc1ccc(NC(=O)CN(C)C(C)C(=O)N2CCCCC2)cc1 (stereo unspecified),1,-6,6,1
Cc1cc(C)cc(N=Cc2ccc([N+](=O)[O-])s2)c1,2,-2,-1,-2
CC1CCC2(CC1)NC(=O)N(CC(=O)Nc1ccc(F)cc1)C2=O (stereo unspecified),-1,-3,38*,0
O=C(OCC(=O)N1CCc2ccccc21)c1ccc([N+](=O)[O-])o1,1,1,-5,0
CC(C)=CCC/C(C)=C/CC/C(C)=N/O,-5,6,12*,5
